# Measurements taken from PubChem BioAssay (EPA / NIEHS).
# Results filed as inconclusive are left out. Where a structure was tested more than once in an assay, its records may differ in their call. Calls of active or inactive are those of the source. Rule for the calls, unless noted: active = hit-call score of the fitted dose curve at least 0.9, where 1 is the maximum; inconclusive = response in the unintended direction; inactive = score below 0.9.
# Experiments:
# [1] = tested on: Sodium/Iodide Symporter (NIS), SLC5A5 (gene 6528); assay: CPHEA_Stoker_NIS_Inhibition_RAIU: CPHEA's Radioactive Iodide Uptake (RAIU) Assay for Sodium/Iodide Symporter (NIS) Inhibition, Stoker and Laws Labs (AID 2283841)
# Summary of the method: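 HEK293T cells stably expressing human NIS (hNIS-HEK293T-EPA) were exposed to test chemicals at 0.001–100uM (0.5% final DMSO) with 125I at a final 329pM in HBSS/10mM HEPES pH 7.4. After 2 hours at room temperature and ice-cold washes, intracellular 125I was counted as CPM and normalized to DMSO wells.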
# [2] = CPHEA_Stoker_NIS_Cytotoxicity: Cytotoxicity Assessment for CPHEA's Radioactive Iodide Uptake (RAIU) Assay for Sodium/Iodide Symporter (NIS) Inhibition, Stoker and Laws Labs (AID 2283897);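 for AC50: active means loss of ATP signal versus DMSO meaning cytotoxicity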
# Summary of the method: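 hNIS-HEK293T-EPA human kidney cells were exposed for 2 hours at room temperature to test chemicals (0.001–100uM, 0.5% final DMSO) in HEPES-buffered HBSS, pH 7.4. Viability was read as ATP content by luciferase bioluminescence, loss of signal versus DMSO.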
# [3] = tested on: turtle Thyroid Hormone Receptor, alpha (TRa), gene 101949057; assay: ATG_trTRa_XSP2: Attagene TRANS-FACTORIAL Multi-Species (XSP1) HepG2 Assay for turtle Thyroid Hormone Receptor, alpha (TRa) (AID 2283834);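 note: hits raise reporter mRNA over the DMSO baseline so AC50 marks activators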
# Summary of the method: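 Transfection of HepG2 with multiple reporter transcription units, then chemical dosing for 24 h. Total RNA was reverse-transcribed, reporter sequences PCR-amplified and FAM-labelled, then sized by capillary electrophoresis. DMSO served as baseline.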
# [4] = ATG_M_61_XSP2: Attagene TRANS-FACTORIAL Multi-Species (XSP2) HepG2 Assay for M61 Transcription Factor (Internal Marker) (AID 2283835; active = hit-call score of the fitted dose curve at least 0.9, where 1 is the maximum; inactive = score below 0.9;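 note: active means a rise in signal above the DMSO baseline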)
# Summary of the method: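 HepG2 cells transiently transfected with multiple GAL4-UAS reporter units; reporter mRNA measured 24 h after dosing by RT-PCR, fluorescent labelling and capillary electrophoresis. Medium contained 3 nM 6-alpha-fluorotestosterone and 1.5 nM norgestrel; internal marker, DMSO baseline.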
# [5] = target: zebrafish Thyroid Hormone Receptor beta (TRb), thrb (gene 30607) (UniProt Q9PVE4); assay: ATG_zfTRb_XSP2: Attagene TRANS-FACTORIAL Multi-Species (XSP1) HepG2 Assay for zebrafish Thyroid Hormone Receptor beta (TRb) (AID 2283836)
# zebrafish Thyroid Hormone Receptor beta (TRb), thrb (gene 30607), sequence (Q9PVE4 whole entry, looked up): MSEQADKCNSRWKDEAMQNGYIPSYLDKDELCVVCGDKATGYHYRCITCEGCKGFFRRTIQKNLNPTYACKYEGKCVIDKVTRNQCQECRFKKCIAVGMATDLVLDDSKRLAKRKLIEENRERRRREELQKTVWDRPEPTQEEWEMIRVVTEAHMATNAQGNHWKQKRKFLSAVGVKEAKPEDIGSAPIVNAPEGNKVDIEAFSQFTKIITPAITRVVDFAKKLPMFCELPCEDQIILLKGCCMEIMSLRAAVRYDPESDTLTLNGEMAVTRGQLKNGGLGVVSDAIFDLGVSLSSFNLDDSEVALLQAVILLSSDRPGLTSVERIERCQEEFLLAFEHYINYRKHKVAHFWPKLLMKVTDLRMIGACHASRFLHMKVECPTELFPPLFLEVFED
# Method: ATG_XSP2_multi-species_TRANS is a cell-based, multiplexed assay created by modifying the existing Attagene TRANS-FACTORIAL system to include a panel of nuclear receptors from some or all the following species: human (Homo sapiens), mouse (Mus musculus), frog (Xenopus laevis), zebrafish (Danio rerio), chicken (Gallus gallus), and turtle (Chrysemys picta). The ECOTOX-FACTORIAL format uses HepG2, a human liver cell line, with measurements taken at 24 hours after chemical dosing in a 24-well plate. Xsp2 included 3 nM 6-alpha-fluorotestosterone and 1.5 nM norgestrel to stimulate the androgen receptor.ATG_zfTRb_XSP2 is one of 29 assay components measured or calculated from the ATG_XSP2_multi-species_TRANS assay. It is designed to make measurements of mRNA induction, a form of inducible reporter, as detected with fluorescence intensity signals by Reverse transcription polymerase chain reaction (RT-PCR) and Capillary electrophoresis technology.The assay endpoint ATG_zfTRb_XSP2 was analyzed in the positive analysis fitting direction relative to DMSO as the negative control and baseline of activity. Using a type of inducible reporter, measures of mRNA for gain-of-signal activity can be used to understand the reporter gene at the transcription factor-level as they relate to the gene TR. Furthermore, this assay endpoint can be referred to as a primary readout, because this assay has produced multiple assay endpoints where this one serves a reporter gene function. To generalize the intended target to other relatable targets, this assay endpoint is annotated to the nuclear receptor intended target family, where the subfamily is non-steroidal.
# Human liver HepG2 cells are transiently transfected with multiple reporter transcription units (MRTUs) in 6-well plates using FuGene 6 reagent (Roche; 3 ml FuGene/1 mg DNA). The MRTU constructs are regulated by a cis-regulating element (promoter). […] A major difference between the CIS and TRANS system is that in CIS activities of endogenous TFs are measured, whereas the TRANS assay evaluates changes in activities of exogenous, chimeric NR-Gal4 proteins. […] At the end of 24 hour incubation, total RNA was isolated using TriZol reagent (Invitrogen). The isolated RNA is then reverse-transcribed using oligo(dT) primer and Mo-MLV reverse transcriptase (Invitrogen) with DNAse I (Ambion) treatment for 30 min. The one-tenth of the produced cDNA was amplified by PCR using Taq DNA polymerase (Invitrogen) and two reporter sequence-specific primers. The PCR products were fluorescently labeled by primer extension with 6-arboxyfluorescein (6-FAM) 5'-labeled reporter sequence-specific primer (2 min at 95 C, 20 s at 68 C and 10 min at 72 C) and these products were digested with 5U of HpaI (New England Biolabs) for 2h at 37 C. The fragments were purified using Qiaquick PCR columns (Qiagen), analyzed on an ABI 3130xL genetic analyzer (Applied Biosystems) with peak positions identified by using a set of X-rhodamine (ROX)-labeled MapMarker1000 molecular weight standards (BioVentures). The raw capillary electrophoresis data was processed using Attagraph software (Attagene).
# [6] = ATG_XTT_Cytotoxicity_XSP2: Cytotoxicity Assessment in the Attagene TRANS-FACTORIAL Multi-Species (XSP2) HepG2 Assay (AID 2283837)
# Summary of the method: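 HepG2 cells, transiently transfected with multiple reporter constructs, exposed to chemical for 24 h. Cell number assessed with XTT fluorescence read-out; loss of signal fitted relative to DMSO.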
# [7] = target: frog Thyroid hormone Receptor alpha (TRa), thra-a (gene 397942) (UniProt P15204); assay: ATG_frTRa_XSP2: Attagene TRANS-FACTORIAL Multi-Species (XSP2) HepG2 Assay for frog Thyroid hormone Receptor alpha (TRa) (AID 2283839)
# frog Thyroid hormone Receptor alpha (TRa), thra-a (gene 397942), sequence (P15204 whole entry, looked up, the tested form may be a part): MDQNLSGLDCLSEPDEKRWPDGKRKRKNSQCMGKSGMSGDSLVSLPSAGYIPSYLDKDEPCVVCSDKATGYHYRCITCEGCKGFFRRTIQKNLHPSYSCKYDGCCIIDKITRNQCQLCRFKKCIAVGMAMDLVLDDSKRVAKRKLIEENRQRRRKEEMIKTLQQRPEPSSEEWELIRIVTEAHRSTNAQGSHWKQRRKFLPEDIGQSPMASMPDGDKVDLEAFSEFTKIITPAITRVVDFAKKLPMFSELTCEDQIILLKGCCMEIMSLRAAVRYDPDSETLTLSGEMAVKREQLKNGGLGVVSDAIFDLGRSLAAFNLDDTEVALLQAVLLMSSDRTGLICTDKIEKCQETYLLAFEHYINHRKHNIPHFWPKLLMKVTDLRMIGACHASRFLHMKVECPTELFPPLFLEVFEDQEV
# Summary of the method: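 Transfect HepG2 with multiple reporter units (GAL4-UAS), dose chemical, incubate 24 h. Isolate RNA, reverse-transcribe, PCR-amplify reporter, label with 6-FAM by primer extension, digest with HpaI, run capillary electrophoresis; induction scored against DMSO.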
# [8] = target: human Thyroid hormone Receptor beta (TRb), THRB (gene 7068) (UniProt P10828); assay: ATG_hTRb_XSP2: Attagene TRANS-FACTORIAL Multi-Species (XSP2) HepG2 Assay for human Thyroid hormone Receptor beta (TRb) (AID 2283840);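 note: actives raise reporter mRNA so potency reflects agonist-like gain of signal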
# human Thyroid hormone Receptor beta (TRb), THRB (gene 7068), sequence (P10828 whole entry, looked up, the tested form may be a part): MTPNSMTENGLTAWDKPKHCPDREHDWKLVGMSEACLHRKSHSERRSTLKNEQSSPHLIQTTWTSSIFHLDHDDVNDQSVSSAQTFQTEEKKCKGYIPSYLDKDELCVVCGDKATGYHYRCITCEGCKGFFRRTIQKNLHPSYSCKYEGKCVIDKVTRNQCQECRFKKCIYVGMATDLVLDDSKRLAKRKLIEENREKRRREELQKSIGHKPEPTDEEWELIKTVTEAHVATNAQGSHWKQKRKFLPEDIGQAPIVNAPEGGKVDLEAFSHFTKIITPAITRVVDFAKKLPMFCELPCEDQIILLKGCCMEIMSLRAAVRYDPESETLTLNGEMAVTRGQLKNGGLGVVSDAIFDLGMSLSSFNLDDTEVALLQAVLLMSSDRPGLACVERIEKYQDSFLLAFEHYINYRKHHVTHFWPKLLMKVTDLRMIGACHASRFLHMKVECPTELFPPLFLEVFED
# Summary of the method: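 Transient transfection of human HepG2 with multi-species NR-Gal4/GAL4-UAS reporter constructs; 24 h compound treatment; RNA isolation, reverse transcription, PCR and HpaI digest; capillary electrophoresis of labeled fragments; activity fitted upward versus DMSO.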
# [9] = target: human Thyroid hormone Receptor alpha (TRa), THRA (gene 7067) (UniProt P10827); assay: ATG_hTRa_XSP2: Attagene TRANS-FACTORIAL Multi-Species (XSP2) HepG2 Assay for human Thyroid hormone Receptor alpha (TRa) (AID 2283838)
# human Thyroid hormone Receptor alpha (TRa), THRA (gene 7067), sequence (P10827 whole entry, looked up, the tested form may be a part): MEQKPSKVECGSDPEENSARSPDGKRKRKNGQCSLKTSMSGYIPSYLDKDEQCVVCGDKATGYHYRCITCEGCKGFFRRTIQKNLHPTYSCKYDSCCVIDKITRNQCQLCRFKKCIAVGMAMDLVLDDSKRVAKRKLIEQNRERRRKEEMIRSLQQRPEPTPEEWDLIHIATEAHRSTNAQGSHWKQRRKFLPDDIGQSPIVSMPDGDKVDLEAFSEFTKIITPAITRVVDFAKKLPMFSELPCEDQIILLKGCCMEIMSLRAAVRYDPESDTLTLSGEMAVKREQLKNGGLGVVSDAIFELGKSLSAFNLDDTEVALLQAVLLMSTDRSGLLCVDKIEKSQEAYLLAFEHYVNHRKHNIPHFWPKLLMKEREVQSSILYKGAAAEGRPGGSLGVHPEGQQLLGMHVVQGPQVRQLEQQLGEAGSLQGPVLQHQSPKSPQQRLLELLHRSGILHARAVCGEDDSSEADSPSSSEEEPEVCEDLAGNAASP
# Summary of the method: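 HepG2 cells were transiently transfected with GAL4-UAS reporter units for chimeric human TRa-Gal4 and dosed for 24 hours, with 3 nM 6-alpha-fluorotestosterone and 1.5 nM norgestrel present. Reporter mRNA was quantified by RT-PCR, FAM labelling and capillary electrophoresis, with gain of signal fitted versus DMSO.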
structure (smiles),measurement,setting,value
CCOP(=S)(Oc1ccc([N+](=O)[O-])cc1)c1ccccc1 (configuration not stated),outcome,[1],inactive
same,outcome,[2],inactive
O=P(Oc1ccccc1)(Oc1ccccc1)Oc1ccccc1,outcome,[3],inactive
same,outcome,[4],inactive
same,outcome,[5],inactive
same,AC50,[1],50 µM (active)
CC(C)(C)N(NC(=O)c1ccc(Cl)cc1)C(=O)c1ccccc1,outcome,[1],inactive
same,outcome,[2],inactive
O=c1ssc(Cl)c1Cl,AC50,[1],9.92 µM (active)
same,AC50,[2],80.9 µM (active)
CCC(C)(C)c1ccc(O)cc1,outcome,[5],inactive
same,outcome,[6],inactive
same,outcome,[7],inactive
same,outcome,[8],inactive
same,outcome,[2],inactive
O=S1(=O)OCC2C(CO1)C1(Cl)C(Cl)=C(Cl)C2(Cl)C1(Cl)Cl (configuration not stated),outcome,[2],inactive
CCCCC(CC)COP(=O)(Oc1ccccc1)Oc1ccccc1 (configuration not stated),outcome,[1],inactive
same,outcome,[2],inactive
CCOP(=S)(OCC)SCSCC,outcome,[1],inactive
same,outcome,[2],inactive
CCCCc1ccc(O)cc1,outcome,[4],inactive
same,outcome,[5],inactive
same,outcome,[6],inactive
same,outcome,[9],inactive
same,AC50,[8],31 µM (active)
same,outcome,[8],inactive
same,outcome,[1],inactive
same,outcome,[2],inactive
OCC(F)(F)OC(F)(F)C(F)(F)OC(F)(F)C(F)(F)OC(F)(F)F,outcome,[1],inactive
O=NN1CCCC1,outcome,[1],inactive
same,outcome,[2],inactive
O=[N+]([O-])c1ccc(Cl)c(Cl)c1,outcome,[2],inactive
